Reference: the supplement of paper PMC11732987, “Enantioselective OTUD7B fragment discovery through chemoproteomics screening and high-throughput optimisation” (Communications Chemistry, 2025)

Assays:
Assay in all cases: log2 ratio of Biotin-Ahx-Ub-VS probe labelling (fragment/DMSO); higher = less target engagement (more negative = stronger competition), active = hit call of the paper (q ≤ 0.05, log2 ratio ≤ -1)
Settings in all cases: compound concentration: 200 uM; treatment time: 3 h
[1] = biological target: USP9X (UniProt Q93008)
Procedure, shortened: (§1)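 HEK293T lysate (495 µg per sample, in Tris/CHAPS/IGEPAL buffer with protease inhibitors) was exposed in triplicate for 3 h to fragment at 200 µM or to vehicle, then to Biotin-Ahx-Ub-VS at 0.5 µM final for 1 h. Labelled DUBs were enriched on NeutrAvidin, digested with LysC and trypsin, and analysed by diaPASEF LC-MS/MS. Spectronaut label-free quantities were normalised to the global median, and values are average log2 ratios of fragment over vehicle from an unpaired t-test. Only proteins with ≥2 unique peptides were used.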

[2] = biological target: UniProt O00487
Procedure, shortened: as §1

[3] = biological target: UniProt O00507
Procedure, shortened: as §1

[4] = biological target: UniProt P51784
Procedure, shortened: as §1

[5] = biological target: T1, UniProt Q5T2D3
T1 sequence (whole entry): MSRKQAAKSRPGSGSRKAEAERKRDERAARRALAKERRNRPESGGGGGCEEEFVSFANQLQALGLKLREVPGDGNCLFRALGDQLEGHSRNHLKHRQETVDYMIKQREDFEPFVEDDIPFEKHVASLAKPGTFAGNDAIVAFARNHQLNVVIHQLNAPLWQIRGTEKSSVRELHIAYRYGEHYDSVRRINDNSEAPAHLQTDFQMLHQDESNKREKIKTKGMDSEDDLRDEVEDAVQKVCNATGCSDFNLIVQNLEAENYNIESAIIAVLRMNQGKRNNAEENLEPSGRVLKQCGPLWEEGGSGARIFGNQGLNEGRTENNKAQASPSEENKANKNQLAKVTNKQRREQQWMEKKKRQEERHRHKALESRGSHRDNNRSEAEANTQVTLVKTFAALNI
Procedure, shortened: as §1

[6] = biological target: T2, UniProt Q8TE49
T2 sequence (whole entry): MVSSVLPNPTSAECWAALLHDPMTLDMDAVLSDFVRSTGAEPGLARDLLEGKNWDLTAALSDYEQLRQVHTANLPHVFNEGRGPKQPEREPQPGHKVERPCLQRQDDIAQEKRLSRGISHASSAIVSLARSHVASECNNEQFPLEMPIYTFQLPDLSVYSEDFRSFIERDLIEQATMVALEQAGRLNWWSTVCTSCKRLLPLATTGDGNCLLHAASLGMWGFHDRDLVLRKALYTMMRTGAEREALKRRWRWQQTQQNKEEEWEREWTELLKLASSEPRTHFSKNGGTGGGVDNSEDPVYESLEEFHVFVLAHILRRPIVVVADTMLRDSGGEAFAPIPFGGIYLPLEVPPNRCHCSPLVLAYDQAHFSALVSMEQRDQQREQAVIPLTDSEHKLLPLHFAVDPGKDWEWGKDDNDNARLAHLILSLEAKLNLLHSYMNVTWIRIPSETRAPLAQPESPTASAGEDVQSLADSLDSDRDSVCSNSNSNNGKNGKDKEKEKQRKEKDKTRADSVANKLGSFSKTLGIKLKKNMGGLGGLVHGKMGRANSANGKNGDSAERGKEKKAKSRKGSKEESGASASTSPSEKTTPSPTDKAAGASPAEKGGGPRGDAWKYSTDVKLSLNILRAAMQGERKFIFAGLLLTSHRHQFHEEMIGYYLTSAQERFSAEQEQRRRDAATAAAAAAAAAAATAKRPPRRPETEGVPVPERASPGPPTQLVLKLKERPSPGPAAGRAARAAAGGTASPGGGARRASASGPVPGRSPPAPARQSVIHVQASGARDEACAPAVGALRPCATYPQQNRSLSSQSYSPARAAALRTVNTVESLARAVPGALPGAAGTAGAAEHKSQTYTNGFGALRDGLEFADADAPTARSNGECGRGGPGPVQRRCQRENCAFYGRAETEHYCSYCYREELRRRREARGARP
Procedure, shortened: as §1

[7] = biological target: T3, UniProt Q9P2H5
T3 sequence (whole entry): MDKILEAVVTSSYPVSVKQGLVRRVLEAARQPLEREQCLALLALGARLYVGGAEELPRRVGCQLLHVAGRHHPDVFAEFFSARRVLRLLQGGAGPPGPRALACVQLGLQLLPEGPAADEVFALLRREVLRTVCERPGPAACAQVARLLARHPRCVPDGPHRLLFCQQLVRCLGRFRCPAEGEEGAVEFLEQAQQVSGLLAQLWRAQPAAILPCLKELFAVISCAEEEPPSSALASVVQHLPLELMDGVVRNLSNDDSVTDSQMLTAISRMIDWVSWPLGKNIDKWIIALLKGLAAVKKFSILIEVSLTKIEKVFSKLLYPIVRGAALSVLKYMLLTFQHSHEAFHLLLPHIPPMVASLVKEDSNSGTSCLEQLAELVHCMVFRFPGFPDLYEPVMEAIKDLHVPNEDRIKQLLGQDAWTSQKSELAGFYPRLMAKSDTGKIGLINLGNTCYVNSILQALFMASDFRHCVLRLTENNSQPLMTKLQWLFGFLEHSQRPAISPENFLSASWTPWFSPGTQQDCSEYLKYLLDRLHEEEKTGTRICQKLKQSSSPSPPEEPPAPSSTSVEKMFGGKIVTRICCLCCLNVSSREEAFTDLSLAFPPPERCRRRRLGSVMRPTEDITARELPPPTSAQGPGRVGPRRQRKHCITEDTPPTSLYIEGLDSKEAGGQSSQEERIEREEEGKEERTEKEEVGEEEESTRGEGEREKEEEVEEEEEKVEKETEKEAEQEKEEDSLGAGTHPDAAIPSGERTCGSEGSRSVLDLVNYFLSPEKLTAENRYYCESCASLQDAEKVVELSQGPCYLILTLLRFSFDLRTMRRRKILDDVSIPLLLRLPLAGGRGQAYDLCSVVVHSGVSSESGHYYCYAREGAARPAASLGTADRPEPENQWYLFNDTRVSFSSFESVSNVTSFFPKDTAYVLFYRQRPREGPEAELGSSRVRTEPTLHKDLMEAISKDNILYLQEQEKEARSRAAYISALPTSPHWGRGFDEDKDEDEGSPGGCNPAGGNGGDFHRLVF
Procedure, shortened: as §1

[8] = biological target: T4, UniProt Q9UGI0
T4 sequence (whole entry): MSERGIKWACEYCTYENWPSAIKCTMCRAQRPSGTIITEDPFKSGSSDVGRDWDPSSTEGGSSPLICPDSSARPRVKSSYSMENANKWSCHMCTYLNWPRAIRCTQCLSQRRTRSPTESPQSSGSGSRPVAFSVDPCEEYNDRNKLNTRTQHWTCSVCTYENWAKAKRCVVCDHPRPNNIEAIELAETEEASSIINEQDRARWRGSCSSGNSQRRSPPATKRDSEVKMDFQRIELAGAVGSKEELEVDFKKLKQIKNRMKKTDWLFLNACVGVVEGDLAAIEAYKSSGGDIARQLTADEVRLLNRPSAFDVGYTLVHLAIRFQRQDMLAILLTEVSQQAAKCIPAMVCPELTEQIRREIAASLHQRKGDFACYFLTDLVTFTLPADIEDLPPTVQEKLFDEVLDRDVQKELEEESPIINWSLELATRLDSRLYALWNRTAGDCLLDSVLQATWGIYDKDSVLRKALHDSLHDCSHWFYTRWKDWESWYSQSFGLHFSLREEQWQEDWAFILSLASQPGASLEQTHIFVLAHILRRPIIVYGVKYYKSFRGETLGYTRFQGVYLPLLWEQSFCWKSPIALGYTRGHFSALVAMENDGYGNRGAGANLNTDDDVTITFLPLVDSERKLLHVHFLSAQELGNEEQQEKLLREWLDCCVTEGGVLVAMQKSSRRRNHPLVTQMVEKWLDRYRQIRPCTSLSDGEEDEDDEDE
Procedure, shortened: as §1

[9] = biological target: T5, YOD1 (UniProt Q5VVQ6)
T5 sequence (whole entry): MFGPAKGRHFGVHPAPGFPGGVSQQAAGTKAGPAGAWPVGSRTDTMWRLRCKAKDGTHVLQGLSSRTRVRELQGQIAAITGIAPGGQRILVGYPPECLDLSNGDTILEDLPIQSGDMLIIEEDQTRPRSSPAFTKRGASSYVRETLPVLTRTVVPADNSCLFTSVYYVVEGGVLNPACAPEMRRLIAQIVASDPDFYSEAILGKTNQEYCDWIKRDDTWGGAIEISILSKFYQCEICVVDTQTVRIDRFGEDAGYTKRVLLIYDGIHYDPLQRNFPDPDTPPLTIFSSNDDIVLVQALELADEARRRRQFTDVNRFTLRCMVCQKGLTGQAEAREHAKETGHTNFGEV
Procedure, shortened: as §1

Measured: log2 ratio of Biotin-Ahx-Ub-VS probe labelling

Sequence of USP9X (Q93008 whole entry, the tested form may be a part): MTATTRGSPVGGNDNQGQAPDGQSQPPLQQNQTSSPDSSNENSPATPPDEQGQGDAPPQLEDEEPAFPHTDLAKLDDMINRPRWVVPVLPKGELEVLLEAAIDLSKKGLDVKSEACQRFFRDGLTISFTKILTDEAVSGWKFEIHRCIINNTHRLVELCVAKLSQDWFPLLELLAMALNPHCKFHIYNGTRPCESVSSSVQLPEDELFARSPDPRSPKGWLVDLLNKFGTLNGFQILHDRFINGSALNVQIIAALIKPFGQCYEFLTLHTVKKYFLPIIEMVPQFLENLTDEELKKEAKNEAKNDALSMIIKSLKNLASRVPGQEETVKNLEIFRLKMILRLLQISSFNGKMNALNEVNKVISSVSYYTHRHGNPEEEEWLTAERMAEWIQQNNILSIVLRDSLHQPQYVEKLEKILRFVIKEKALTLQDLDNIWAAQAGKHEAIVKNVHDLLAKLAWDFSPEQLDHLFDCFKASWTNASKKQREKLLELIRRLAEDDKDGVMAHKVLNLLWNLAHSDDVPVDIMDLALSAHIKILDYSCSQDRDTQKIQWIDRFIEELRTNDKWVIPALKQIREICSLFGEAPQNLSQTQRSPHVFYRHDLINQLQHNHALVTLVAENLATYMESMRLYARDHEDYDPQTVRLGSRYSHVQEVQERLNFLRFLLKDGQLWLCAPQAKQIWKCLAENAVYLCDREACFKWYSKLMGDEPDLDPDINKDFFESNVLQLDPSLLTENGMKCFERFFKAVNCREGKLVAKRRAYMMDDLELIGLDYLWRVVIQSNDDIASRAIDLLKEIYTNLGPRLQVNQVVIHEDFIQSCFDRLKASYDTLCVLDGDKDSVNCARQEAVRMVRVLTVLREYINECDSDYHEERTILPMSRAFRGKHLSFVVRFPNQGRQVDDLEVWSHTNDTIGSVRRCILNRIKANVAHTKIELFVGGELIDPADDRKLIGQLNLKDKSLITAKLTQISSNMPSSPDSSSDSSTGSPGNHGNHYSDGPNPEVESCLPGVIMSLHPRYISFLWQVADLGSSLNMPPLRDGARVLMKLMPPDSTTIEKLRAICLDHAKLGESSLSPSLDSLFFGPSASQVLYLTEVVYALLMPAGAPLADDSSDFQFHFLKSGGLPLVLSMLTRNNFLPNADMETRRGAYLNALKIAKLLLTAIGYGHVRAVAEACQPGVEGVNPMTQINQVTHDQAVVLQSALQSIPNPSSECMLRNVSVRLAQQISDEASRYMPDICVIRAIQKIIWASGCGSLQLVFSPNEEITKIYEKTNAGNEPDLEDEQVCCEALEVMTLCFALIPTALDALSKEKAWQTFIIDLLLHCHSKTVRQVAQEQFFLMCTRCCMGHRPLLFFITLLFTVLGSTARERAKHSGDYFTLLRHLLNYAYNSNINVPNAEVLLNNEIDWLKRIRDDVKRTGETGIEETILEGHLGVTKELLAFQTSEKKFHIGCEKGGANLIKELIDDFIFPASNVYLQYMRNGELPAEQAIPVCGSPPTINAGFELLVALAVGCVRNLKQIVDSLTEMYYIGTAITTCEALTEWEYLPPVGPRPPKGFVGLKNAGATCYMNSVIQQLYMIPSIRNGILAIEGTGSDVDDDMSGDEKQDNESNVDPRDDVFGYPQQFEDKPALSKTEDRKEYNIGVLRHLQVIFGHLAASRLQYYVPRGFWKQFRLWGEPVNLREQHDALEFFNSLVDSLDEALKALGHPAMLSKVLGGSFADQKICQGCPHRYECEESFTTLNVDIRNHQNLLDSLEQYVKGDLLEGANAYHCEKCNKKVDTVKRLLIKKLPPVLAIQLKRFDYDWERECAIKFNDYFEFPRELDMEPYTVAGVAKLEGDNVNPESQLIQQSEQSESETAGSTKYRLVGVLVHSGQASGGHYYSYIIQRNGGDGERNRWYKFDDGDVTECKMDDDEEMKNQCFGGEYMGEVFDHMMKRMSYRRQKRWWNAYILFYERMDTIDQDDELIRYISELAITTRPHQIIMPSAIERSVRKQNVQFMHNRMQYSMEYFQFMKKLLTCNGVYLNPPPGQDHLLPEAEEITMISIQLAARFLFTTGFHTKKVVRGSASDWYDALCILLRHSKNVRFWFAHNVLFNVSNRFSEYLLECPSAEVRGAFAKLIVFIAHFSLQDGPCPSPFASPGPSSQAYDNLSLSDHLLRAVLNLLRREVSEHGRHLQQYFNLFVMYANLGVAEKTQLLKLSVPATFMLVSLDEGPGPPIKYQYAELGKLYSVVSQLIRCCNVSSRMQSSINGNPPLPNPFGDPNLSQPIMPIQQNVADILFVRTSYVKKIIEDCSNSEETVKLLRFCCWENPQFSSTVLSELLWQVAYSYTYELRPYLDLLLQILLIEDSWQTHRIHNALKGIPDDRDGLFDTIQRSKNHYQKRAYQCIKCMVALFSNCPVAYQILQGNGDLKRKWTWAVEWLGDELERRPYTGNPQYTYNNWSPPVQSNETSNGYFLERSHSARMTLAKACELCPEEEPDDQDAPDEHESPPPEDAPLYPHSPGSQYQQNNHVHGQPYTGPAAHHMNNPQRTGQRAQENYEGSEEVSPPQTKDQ
Sequence of UniProt O00487 (O00487 whole entry): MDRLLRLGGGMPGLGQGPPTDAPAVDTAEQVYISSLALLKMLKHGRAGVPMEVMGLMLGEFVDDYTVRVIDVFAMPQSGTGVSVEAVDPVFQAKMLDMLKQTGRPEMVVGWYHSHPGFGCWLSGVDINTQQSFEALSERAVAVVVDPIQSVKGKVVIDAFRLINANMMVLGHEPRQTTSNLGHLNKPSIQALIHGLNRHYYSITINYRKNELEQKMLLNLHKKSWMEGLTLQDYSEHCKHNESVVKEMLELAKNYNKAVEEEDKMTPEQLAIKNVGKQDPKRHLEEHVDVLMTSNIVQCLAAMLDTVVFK
Sequence of UniProt P51784 (P51784 whole entry): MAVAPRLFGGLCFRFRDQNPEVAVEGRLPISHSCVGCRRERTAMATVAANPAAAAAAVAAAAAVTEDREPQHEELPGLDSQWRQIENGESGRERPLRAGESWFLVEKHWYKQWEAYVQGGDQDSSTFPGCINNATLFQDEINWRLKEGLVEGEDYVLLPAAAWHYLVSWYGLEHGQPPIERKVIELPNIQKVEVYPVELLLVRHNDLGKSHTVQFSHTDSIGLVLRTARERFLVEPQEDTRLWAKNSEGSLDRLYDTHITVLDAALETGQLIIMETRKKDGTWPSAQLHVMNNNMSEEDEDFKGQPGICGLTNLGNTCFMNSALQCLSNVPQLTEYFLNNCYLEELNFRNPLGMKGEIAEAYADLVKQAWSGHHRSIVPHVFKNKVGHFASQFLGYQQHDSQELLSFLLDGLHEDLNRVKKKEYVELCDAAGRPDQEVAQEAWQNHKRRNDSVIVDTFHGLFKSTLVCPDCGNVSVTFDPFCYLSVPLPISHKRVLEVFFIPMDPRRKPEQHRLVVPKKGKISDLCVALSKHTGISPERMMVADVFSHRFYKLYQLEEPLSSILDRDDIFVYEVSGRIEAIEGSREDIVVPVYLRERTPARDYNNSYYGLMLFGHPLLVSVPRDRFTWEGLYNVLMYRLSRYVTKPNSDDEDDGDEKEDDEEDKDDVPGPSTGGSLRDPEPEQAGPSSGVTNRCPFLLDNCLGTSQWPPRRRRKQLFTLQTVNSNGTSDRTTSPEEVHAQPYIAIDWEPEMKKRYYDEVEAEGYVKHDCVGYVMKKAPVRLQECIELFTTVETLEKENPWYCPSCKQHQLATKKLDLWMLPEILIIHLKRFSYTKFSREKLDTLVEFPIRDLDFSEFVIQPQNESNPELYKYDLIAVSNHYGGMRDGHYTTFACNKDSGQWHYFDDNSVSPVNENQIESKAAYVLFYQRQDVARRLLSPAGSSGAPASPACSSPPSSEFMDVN

O=C(CCl)Nc1cc(Cl)ccc1C(=O)O
inactive: [1] -0.165 | [2] -0.0135 | [3] 0.337 | [4] 0.177 | [5] -0.138 | [6] -0.2 | [7] -0.258 | [8] -0.128 | [9] 0.233
